Results published in paper PMC7862700, “An all-to-all approach to the identification of sequence-specific readers for epigenetic DNA modifications on cytosine”.

The sequences below were run against T1, ETV3 (Homo sapiens, UniProt P41162-2 1-143) (assay: DAPPL (digital affinity profiling via proximity ligation, sequencing); 10 mM Tris-HCl pH 7.5, 50 mM NaCl, 1 mM DTT, 4% glycerol, room temperature, 30 min; GST-TFs on glutathione beads, 16-mer random dsDNA library, 0.1% formaldehyde crosslink after washing; high values mean tight binding). Conditions: protein: recombinant; tags: N-terminal GST; dsDNA, one strand shown.
T1 sequence: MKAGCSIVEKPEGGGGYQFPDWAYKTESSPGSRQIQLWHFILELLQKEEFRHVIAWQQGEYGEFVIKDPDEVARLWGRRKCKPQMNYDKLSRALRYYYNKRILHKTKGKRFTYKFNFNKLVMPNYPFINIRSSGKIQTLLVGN
In short: (§1)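 Binding signal is defined as a hexamer's read frequency for one factor over its frequency for the tag-only sample. To obtain reads, GST-fused human transcription factors were expressed in yeast, captured on glutathione beads, barcoded with DNA and pooled with that sample. Pools met 200 nmole of a 16-mer random double-stranded DNA library in Tris/NaCl/DTT/glycerol buffer for 30 min at room temperature before washing, 0.1% formaldehyde crosslinking, proximity ligation (BsaI/T4 ligase, 1 h, 37 °C), PCR and Illumina NextSeq500 sequencing.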

Sequence | binding signal
CCTTTG | 1.34 fold enrichment (6-mer frequency, TF over GST control)
GTGTTT | 1.15 fold enrichment (6-mer frequency, TF over GST control)
GCCTCA | 1.19 fold enrichment (6-mer frequency, TF over GST control)
TTGCAA | 1.18 fold enrichment (6-mer frequency, TF over GST control)
TGCGAA | 1.16 fold enrichment (6-mer frequency, TF over GST control)
GAAATT | 1.32 fold enrichment (6-mer frequency, TF over GST control)
TAAACA | 1.25 fold enrichment (6-mer frequency, TF over GST control)
GTACAC | 1.21 fold enrichment (6-mer frequency, TF over GST control)
TACATT | 1.2 fold enrichment (6-mer frequency, TF over GST control)
TGGTTC | 1.44 fold enrichment (6-mer frequency, TF over GST control)
CAACAT | 1.22 fold enrichment (6-mer frequency, TF over GST control)
AAGTCA | 1.15 fold enrichment (6-mer frequency, TF over GST control)
TCTCCG | 1.66 fold enrichment (6-mer frequency, TF over GST control)
CTGGGT | 1.07 fold enrichment (6-mer frequency, TF over GST control)
TACAAA | 1.08 fold enrichment (6-mer frequency, TF over GST control)
CAAGCA | 1.16 fold enrichment (6-mer frequency, TF over GST control)
CTTTCT | 1.52 fold enrichment (6-mer frequency, TF over GST control)
ATTAAC | 1.26 fold enrichment (6-mer frequency, TF over GST control)
TTGCGC | 1.07 fold enrichment (6-mer frequency, TF over GST control)
TGATGT | 1.15 fold enrichment (6-mer frequency, TF over GST control)

These sequences were tested against ETV6 (Homo sapiens, UniProt P41212 1-452) in the same assay as above. Conditions: protein: recombinant; tags: N-terminal GST; dsDNA, one strand shown.
ETV6, sequence (P41212 whole entry): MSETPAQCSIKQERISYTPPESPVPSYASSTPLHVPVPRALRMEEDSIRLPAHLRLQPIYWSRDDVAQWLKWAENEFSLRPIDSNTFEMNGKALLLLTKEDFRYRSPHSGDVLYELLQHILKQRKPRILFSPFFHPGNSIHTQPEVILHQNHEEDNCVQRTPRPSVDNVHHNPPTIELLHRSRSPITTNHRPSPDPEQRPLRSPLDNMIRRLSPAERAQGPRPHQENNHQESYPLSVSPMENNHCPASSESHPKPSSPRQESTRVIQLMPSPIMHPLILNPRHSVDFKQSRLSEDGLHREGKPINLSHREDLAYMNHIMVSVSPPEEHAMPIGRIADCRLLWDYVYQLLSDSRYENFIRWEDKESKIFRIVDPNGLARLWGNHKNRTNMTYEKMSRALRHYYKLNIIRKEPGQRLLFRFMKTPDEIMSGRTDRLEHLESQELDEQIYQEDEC
In short: as §1

Sequence | binding signal
TATGGT | 1.24 fold enrichment (6-mer frequency, TF over GST control)
TTGACC | 1.41 fold enrichment (6-mer frequency, TF over GST control)
ATGTCC | 1.57 fold enrichment (6-mer frequency, TF over GST control)
AACTTC | 2.76 fold enrichment (6-mer frequency, TF over GST control)
CTAAGC | 1.08 fold enrichment (6-mer frequency, TF over GST control)
ACAACT | 1.34 fold enrichment (6-mer frequency, TF over GST control)
CGACTA | 1.28 fold enrichment (6-mer frequency, TF over GST control)
GACCTG | 1.14 fold enrichment (6-mer frequency, TF over GST control)
GGTACT | 1.16 fold enrichment (6-mer frequency, TF over GST control)
GGGCTT | 1.2 fold enrichment (6-mer frequency, TF over GST control)
ACTGGC | 1.15 fold enrichment (6-mer frequency, TF over GST control)
TCTCAA | 1.27 fold enrichment (6-mer frequency, TF over GST control)
AAAAGA | 1.21 fold enrichment (6-mer frequency, TF over GST control)
CATCCG | 2.03 fold enrichment (6-mer frequency, TF over GST control)
AAGCGC | 1.15 fold enrichment (6-mer frequency, TF over GST control)
AGGAAA | 1.75 fold enrichment (6-mer frequency, TF over GST control)
TGCACG | 1.06 fold enrichment (6-mer frequency, TF over GST control)
GTCTTA | 1.11 fold enrichment (6-mer frequency, TF over GST control)
AAACGG | 1.28 fold enrichment (6-mer frequency, TF over GST control)
CGCTCC | 1.11 fold enrichment (6-mer frequency, TF over GST control)

Sequence | binding signal
CCTTTG | 1.17 fold enrichment (6-mer frequency, TF over GST control)
GTGTTT | 1.2 fold enrichment (6-mer frequency, TF over GST control)
GCCTCA | 1.18 fold enrichment (6-mer frequency, TF over GST control)
TTGCAA | 1.16 fold enrichment (6-mer frequency, TF over GST control)
TGCGAA | 1.09 fold enrichment (6-mer frequency, TF over GST control)
GAAATT | 1.41 fold enrichment (6-mer frequency, TF over GST control)
TAAACA | 1.25 fold enrichment (6-mer frequency, TF over GST control)
GTACAC | 1.29 fold enrichment (6-mer frequency, TF over GST control)
TACATT | 1.29 fold enrichment (6-mer frequency, TF over GST control)
TGGTTC | 1.32 fold enrichment (6-mer frequency, TF over GST control)
CAACAT | 1.09 fold enrichment (6-mer frequency, TF over GST control)
AAGTCA | 1.26 fold enrichment (6-mer frequency, TF over GST control)
TCTCCG | 1.48 fold enrichment (6-mer frequency, TF over GST control)
CTGGGT | 1.09 fold enrichment (6-mer frequency, TF over GST control)
TACAAA | 1.16 fold enrichment (6-mer frequency, TF over GST control)
CAAGCA | 1.14 fold enrichment (6-mer frequency, TF over GST control)
CTTTCT | 1.52 fold enrichment (6-mer frequency, TF over GST control)
ATTAAC | 1.22 fold enrichment (6-mer frequency, TF over GST control)
TTGCGC | 1.06 fold enrichment (6-mer frequency, TF over GST control)
TGATGT | 1.22 fold enrichment (6-mer frequency, TF over GST control)
